# Where “and” joins values, the source holds several entries; their conditions need not be identical. Identical values can stand only once. Unmarked numbers belong to inactive results. Results filed as inconclusive are left out. A call without a number means that no potency is given here. Calls of active or inactive are those of the source. Unless noted, calls come from the whole dose curve; as a rule, active = well fitted curve in the direction sought with a large enough effect; inconclusive = small, poorly fitted or top-dose-only effect, or another doubt; inactive = no such curve, though single readings can be large; an effect the other way counts as inactive or inconclusive.
# Key:
# [1] = qHTS assay for environmental chemicals that activate the Aryl hydrocarbon Receptor (AhR) signaling pathway (AID 651777); settings: 1A2-DRE human hepatoma cells, luciferase, 24 h; activation: hits give high values; note: nearly all actives have a fitted effect of over 15% in size; note: potency is the fitted concentration of half-maximal effect
# Method in brief: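 Following a 24 hr incubation with test chemicals at 37 C and 5% CO2, 1A2-DRE human hepatoma cells received One-Glo reagent; after 30 min at room temperature, luciferase output reflected CYP1A2 induction via AhR.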
# [2] = target: Peroxisome proliferator-activated receptor alpha (Homo sapiens) (UniProt Q07869); test: qHTS assay for small molecule agonists of the peroxisome proliferator-activated receptor alpha (PPARalpha) signaling pathway (AID 651778); settings: PathHunter PPARalpha complementation, chemiluminescence, 6 h; max response: hits give high values; note: potency is the fitted concentration of half-maximal effect
# Method in brief: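 Chemiluminescence from complemented enzyme reported PPARalpha activation in cells after 6 hr of compound treatment at 37 C. The detection reagent was incubated for 60 min at room temperature, and compounds were scored as agonists.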
# [3] = qHTS assay for small molecule agonists of the antioxidant response element (ARE) signaling pathway measured by Nrf2-dependant transcriptional activity (AID 720636; active = well fitted curve in the direction sought with a large enough effect in the repeat runs; an effect the other way counts as inactive or inconclusive;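 note: HepG2 cells with an ARE-driven luciferase reporter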); settings: ARE-luc HepG2, Nrf2 luciferase reporter, 16 h; series mostly up to 92.4 µM
# Method in brief: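 ONE-Glo luminescence, read 30 min after reagent addition at room temperature, reflected ARE reporter activity in HepG2 cells that had been incubated with compound for 16 hr at 37 C in 1% dialyzed FBS.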
# [4] = target: Nuclear receptor ROR-gamma (Homo sapiens) (UniProt P51449); test: qHTS assay for small molecule antagonists of the retinoid-related orphan receptor gamma (ROR-gamma) signaling pathway (AID 651802); settings: ROR-gamma antagonist cell reporter assay; series mostly up to 92.2 µM;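 note: CHO cells with doxycycline-induced ROR-gamma expression; luciferase reporter luminescence driven by ROR response element; nearly all actives have a fitted effect of over 60% in size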
# Method in brief: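 CHO, TET-inducible ROR + RORE-LUC reporter, 1536-well qHTS. Compound pinned, doxycycline added, 16hr 37C/5% CO2. ONE-Glo, 30 min RT, luminescence; signal drop scored as antagonism.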
# [5] = target: Arylsulfatase A (Homo sapiens) (UniProt P15289); test: qHTS screen for enhancers of Arylsulfatase A (ASA1): LOPAC Validation Assay (AID 720538); settings: ASA enzyme activity, LOPAC qHTS enhancer assay; series mostly up to 57.5 µM
# Method in brief: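 Read-out: fluorescence at Ex=525/Em=598 nm after 1N NaOH final stop. Patient fibroblasts carrying ASA-I179S had 48h compound exposure, then 14h room-temperature pNCS hydrolysis (0.5mM final) in lysis buffer. Signal increase = enhanced activity.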
# [6] = qHTS for compounds that reverse cellular toxicity of Amyloid beta (A-beta) peptide in yeast: LOPAC Validation Assay (AID 720559); settings: yeast expressing A-beta; series mostly up to 46.1 µM
# Method in brief: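 OD600 growth readout after 48 hr at 30 C; A-beta-toxic yeast plus pinned compounds in medium. Normalization: DMSO = negative, equimolar FeCl3 + clioquinol = positive.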
# [7] = qHTS for Activators of Parkin Expression: LOPAC Validation Assay (NLuc Reporter) (AID 720572); settings: Parkin promoter NanoLuc reporter cells, luminescence, percent of positive control, DMSO as zero; series mostly up to 46.1 µM
# Method in brief: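 Parkin promoter-driven FLuc/NLuc neuronal reporter cells; 24 h plating, 7-pt dose response, 24 h at 37 C/5% CO2; FLuc then NanoLuc reagent, 10 min each, luminescence; DMSO/positive control normalized.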
# [8] = qHTS for Activators of Parkin Expression: LOPAC Validation Assay (FLuc Reporter) (AID 720573); settings: Cell line, PRKN promoter firefly luciferase reporter, vehicle wells = 0, positive control = 100%; series mostly up to 46.1 µM
# Method in brief: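 FLuc luminescence read-out from a neuronal line expressing a Parkin-promoter-driven coincidence reporter. Cells treated 24 h at 37 C, 5% CO2 with compounds at 7 concentrations; signal increase normalized to DMSO and positive control.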
# [9] = qHTS for small molecule inhibitors of Yes1 kinase: Counter Assay (AID 686950); settings: series mostly up to 76.9 µM;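 note: no kinase present so only ADP-Glo detection of a fixed ADP amount is tested; luminescence from ADP-Glo reporting ADP in a fixed ATP and ADP mixture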
# Method in brief: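 Luminescence read-out from ADP-Glo quantifies a fixed ADP amount (0.02 mM ADP with 0.08 mM ATP) after 60 min at room temperature; signal is normalized between DMSO wells with ATP/ADP and with 0.1 mM ATP alone.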
# [10] = target: Tyrosine-protein kinase Yes (Homo sapiens) (UniProt P07947); test: qHTS for small molecule inhibitors of Yes1 kinase: Primary Screen (AID 686947); settings: Yes1 kinase biochemical qHTS inhibition; series mostly up to 76.9 µM; note: nearly all actives have a fitted effect of over 60% in size; note: potency is the fitted concentration of half-maximal effect
# Method in brief: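 Yes1 (4 nM) preincubated 20 min with compound, then 60 min room-temperature reaction with 0.1 mM ATP and 0.3 mg/mL poly(E4Y) in pH 7.5 Tris, 10 mM MgCl2. ADP measured by ADP-Glo luminescence, normalised to enzyme/no-enzyme controls.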
# Peroxisome proliferator-activated receptor alpha (Homo sapiens), sequence (Q07869 whole entry, looked up): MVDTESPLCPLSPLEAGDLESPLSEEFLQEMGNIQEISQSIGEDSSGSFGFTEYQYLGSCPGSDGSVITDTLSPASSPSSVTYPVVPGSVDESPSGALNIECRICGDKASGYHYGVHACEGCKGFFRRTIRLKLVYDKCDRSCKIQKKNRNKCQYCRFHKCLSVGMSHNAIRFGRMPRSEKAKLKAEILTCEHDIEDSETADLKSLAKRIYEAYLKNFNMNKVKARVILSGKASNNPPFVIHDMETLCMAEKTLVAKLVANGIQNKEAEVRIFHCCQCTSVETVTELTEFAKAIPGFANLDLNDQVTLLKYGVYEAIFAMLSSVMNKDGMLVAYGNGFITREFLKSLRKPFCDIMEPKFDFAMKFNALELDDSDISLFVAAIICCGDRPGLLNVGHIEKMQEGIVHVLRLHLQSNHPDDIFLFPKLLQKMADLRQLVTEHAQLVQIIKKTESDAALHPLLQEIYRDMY
# Nuclear receptor ROR-gamma (Homo sapiens), sequence (P51449 whole entry, looked up): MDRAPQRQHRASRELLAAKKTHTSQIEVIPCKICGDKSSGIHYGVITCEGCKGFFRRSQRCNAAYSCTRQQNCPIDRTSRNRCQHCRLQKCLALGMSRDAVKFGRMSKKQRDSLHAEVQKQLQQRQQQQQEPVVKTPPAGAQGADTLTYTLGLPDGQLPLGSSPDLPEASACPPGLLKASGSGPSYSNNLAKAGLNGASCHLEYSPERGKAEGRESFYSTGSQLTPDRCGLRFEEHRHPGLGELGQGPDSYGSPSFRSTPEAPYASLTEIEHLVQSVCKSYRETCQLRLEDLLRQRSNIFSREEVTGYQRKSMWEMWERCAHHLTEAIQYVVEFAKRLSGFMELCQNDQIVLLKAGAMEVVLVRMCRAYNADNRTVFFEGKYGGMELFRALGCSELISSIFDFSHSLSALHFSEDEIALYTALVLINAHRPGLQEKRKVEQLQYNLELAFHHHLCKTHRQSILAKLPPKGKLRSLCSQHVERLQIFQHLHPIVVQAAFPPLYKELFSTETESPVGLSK
# Tyrosine-protein kinase Yes (Homo sapiens), sequence (P07947 whole entry, looked up): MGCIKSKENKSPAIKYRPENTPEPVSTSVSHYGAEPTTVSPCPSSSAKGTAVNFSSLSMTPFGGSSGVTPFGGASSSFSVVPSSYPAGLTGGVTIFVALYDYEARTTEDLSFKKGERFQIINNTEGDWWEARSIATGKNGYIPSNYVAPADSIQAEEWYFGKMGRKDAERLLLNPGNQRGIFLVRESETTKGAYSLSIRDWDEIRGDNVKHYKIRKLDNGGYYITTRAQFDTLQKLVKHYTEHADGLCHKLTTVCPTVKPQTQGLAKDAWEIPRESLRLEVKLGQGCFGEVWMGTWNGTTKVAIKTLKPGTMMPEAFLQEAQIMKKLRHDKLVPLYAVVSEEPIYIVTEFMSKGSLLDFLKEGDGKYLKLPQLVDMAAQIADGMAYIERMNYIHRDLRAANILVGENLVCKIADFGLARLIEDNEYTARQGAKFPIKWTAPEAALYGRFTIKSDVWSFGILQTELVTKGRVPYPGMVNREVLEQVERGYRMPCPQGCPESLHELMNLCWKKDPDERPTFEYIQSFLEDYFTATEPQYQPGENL
# Arylsulfatase A (Homo sapiens), sequence (P15289 whole entry, looked up): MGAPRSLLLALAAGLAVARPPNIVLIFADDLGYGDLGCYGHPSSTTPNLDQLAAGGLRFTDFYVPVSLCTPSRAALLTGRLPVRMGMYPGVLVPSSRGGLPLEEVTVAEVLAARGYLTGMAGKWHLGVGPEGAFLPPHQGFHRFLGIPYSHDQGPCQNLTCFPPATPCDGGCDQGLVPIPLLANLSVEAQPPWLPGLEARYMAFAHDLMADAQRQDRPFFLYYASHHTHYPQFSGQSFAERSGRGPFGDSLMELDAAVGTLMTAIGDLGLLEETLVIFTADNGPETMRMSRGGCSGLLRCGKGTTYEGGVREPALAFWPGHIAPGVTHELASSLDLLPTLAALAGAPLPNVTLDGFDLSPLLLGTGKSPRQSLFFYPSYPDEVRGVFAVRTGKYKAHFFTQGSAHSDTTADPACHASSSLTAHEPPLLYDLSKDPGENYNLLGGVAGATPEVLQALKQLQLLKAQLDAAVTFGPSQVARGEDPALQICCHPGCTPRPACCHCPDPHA
smiles,measurement,setting,value
CCCCC(CC)COC(=O)c1ccccc1C(=O)OCC(CC)CCCC (stereo not given),activation,[1],-0.0838% and 0.859%
same,max response,[2],-1.13% and 3.57%
same,Potency,[3],inactive
CCOCCOC(C)=O,activation,[1],-0.221%
same,max response,[2],0.307%
same,Potency,[4],inactive
same,Potency,[3],inactive
O=C(O)CC[N+](=O)[O-],outcome,[5],inactive
same,outcome,[6],inactive
same,outcome,[7],inactive
same,outcome,[8],inactive
CO/C=C(/C(=O)OC)c1ccccc1Oc1cc(Oc2ccccc2C#N)ncn1,activation,[1],1.61%
same,Potency,[3],inactive
Cc1nc(-c2ccc(-c3ccc(C(=O)N4CCc5cc6c(cc54)C4(CCN(C)CC4)CO6)cc3)c(C)c2)no1,outcome,[9],inactive
CC1CC(C)C(=O)C(C(O)CC2CC(=O)NC(=O)C2)C1 (stereo not given),Potency,[10],inactive
same,outcome,[9],inactive
O=C(Oc1ccc([N+](=O)[O-])cc1)N1CCC(C(O)(c2ccc3c(c2)OCO3)c2ccc3c(c2)OCO3)CC1,Potency,[10],2.44 µM (active)
same,outcome,[9],inactive
COC(=O)[C@@H](N)CCCN=C(N)N[N+](=O)[O-],outcome,[5],inactive
same,outcome,[6],inactive
same,outcome,[7],inactive
same,outcome,[8],inactive
Brc1ccccc1-c1ccccc1,Potency,[4],inactive
C=CCON=C(C[C@H]1O[C@@H]2O[C@]3(C)CC[C@@H]4[C@H](C)CC[C@@H]([C@H]1C)[C@@]24OO3)[C@H]1O[C@@H]2O[C@]3(C)CC[C@H]4[C@H](C)CC[C@@H]([C@@H]1C)[C@@]24OO3,Potency,[10],6.88 µM (active)
same,outcome,[9],inactive
C1=CCOCc2cc(ccc2OCCN2CCCC2)Nc2nccc(n2)-c2cccc(c2)OCC1,Potency,[10],0.0434 µM (active)
Nc1cccc2c(N)cccc12,Potency,[1],25.1 µM (active)
same,Potency,[4],inactive
C[N+]1(C)C2CC(OC(=O)[C@H](CO)c3ccccc3)CC1C1OC12 (stereo not given in full),outcome,[5],inactive
C=CCC1=C(C)C(OC(=O)C2C(C=C(C)C)C2(C)C)CC1=O (stereo not given),activation,[1],0.269% and 0.976%
same,max response,[2],4.18%
same,Potency,[3],inactive
C#CCOC(=O)C1=CCCN(C)C1,outcome,[5],inactive
same,outcome,[6],inactive
same,outcome,[7],inactive
same,outcome,[8],inactive
CCCN(CCC)[C@@H]1CCc2ccc(O)cc2C1,outcome,[5],inactive
same,outcome,[6],inactive
same,outcome,[7],inactive
same,outcome,[8],inactive
CC[C@@]1(O)C(=O)OCc2c1cc1n(c2=O)Cc2cc3ccccc3nc2-1,outcome,[5],inactive
same,outcome,[6],inactive
same,outcome,[7],inactive
same,outcome,[8],inactive
Nc1ccc([N+](=O)[O-])cc1,max response,[2],-2.66%
same,Potency,[4],inactive
same,Potency,[3],inactive
COc1nn(CSP(=S)(OC)OC)c(=O)s1,activation,[1],-1.09%
same,max response,[2],-1.93%
same,Potency,[3],inactive
Cc1ccccc1-n1c(Cn2cnc3c(N)ncnc32)nc2cccc(C)c2c1=O,Potency,[10],inactive
same,outcome,[9],inactive
Cc1nc2cnc3ccc(C#Cc4cccnc4)cc3c2n1-c1ccc(C(C)(C)C#N)cc1,Potency,[10],2.18 µM (active)
O=S(=O)(O)C(F)(F)C(F)(F)C(F)(F)C(F)(F)F,activation,[1],1.87% and 3.11%
same,max response,[2],5.33% and 1.27%
same,Potency,[3],inactive
CCCCC(CC)COC(=O)c1ccccc1C(=O)O (stereo not given),Potency,[2],28.2 µM (active)
CC(C)(C)C(O)C(Oc1ccc(Cl)cc1)n1cncn1 (stereo not given),activation,[1],5.62%
same,max response,[2],-0.528%
same,Potency,[3],inactive
O=C(Cc1ccc(Cl)c(Cl)c1)N1CCCCC1CN1CCCC1 (stereo not given),outcome,[5],inactive
same,outcome,[6],inactive
same,outcome,[7],inactive
same,outcome,[8],inactive
COc1ccc2c(c[n+](C)c3c4cc5c(cc4ccc23)OCO5)c1OC,Potency,[10],inactive
same,outcome,[9],inactive
same,outcome,[5],inactive
same,outcome,[6],inactive
same,outcome,[7],inactive
same,outcome,[8],inactive
c1cc(-c2cnn3cc(-c4ccc(OCCN5CCCCC5)cc4)cnc23)ccn1,Potency,[10],0.0547 µM (active)
CC(=O)Nc1ccc(OC[C@](C)(O)C(=O)Nc2ccc([N+](=O)[O-])c(C(F)(F)F)c2)cc1,Potency,[10],inactive
same,outcome,[9],inactive
Nc1ccc(N=Nc2ccccc2)cc1,max response,[2],-2.06%
NC(=NCCC[C@H](N)C(=O)O)N[N+](=O)[O-],outcome,[5],inactive
same,outcome,[6],inactive
same,outcome,[7],inactive
same,outcome,[8],inactive
NC(CP(=O)(O)O)C(=O)O (stereo not given),outcome,[5],inactive
same,outcome,[6],inactive
same,outcome,[7],inactive
same,outcome,[8],inactive
NC(CCP(=O)(O)O)C(=O)O (stereo not given),outcome,[5],inactive
same,outcome,[6],inactive
same,outcome,[7],inactive
same,outcome,[8],inactive
CS(=N)(=O)CC[C@H](N)C(=O)O (stereo not given in full),outcome,[5],inactive
same,outcome,[6],inactive
same,outcome,[7],inactive
same,outcome,[8],inactive
O=C(N[C@H]1CN2CCC1CC2)c1ccc(Cl)cc1,outcome,[5],inactive
same,outcome,[6],inactive
same,outcome,[7],inactive
same,outcome,[8],inactive
CC(C)[C@]12O[C@H]1[C@@H]1O[C@]13[C@]1(O[C@H]1C[C@H]1C4=C(CC[C@@]13C)C(=O)OC4)[C@@H]2O,Potency,[10],inactive
same,outcome,[9],inactive
CCCN1CCO[C@@H]2c3cc(O)ccc3OC[C@H]21,outcome,[5],inactive
same,outcome,[6],inactive
same,outcome,[7],inactive
same,outcome,[8],inactive

# Source: PubChem BioAssay (NCATS)
